Results: PubChem BioAssay (NCI)
This is part of a sample that, as a whole, favours compounds with a hit. Of some 83,000 tested, about 20% had one in any assay.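 Percent growth is the endpoint: 0 to 100 indicates growth inhibition (40 means 60% inhibition), 0 means no net growth, and negative values indicate cell death.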 Values without a mark were called inactive. Activity calls are given as the source filed them. How the source made its calls: active means growth percent below 10; inactive means the rest.

The compounds below were run on COLO 205 colon (assay: NCI-60 one-dose screen, 48 h (100 = growth as untreated, 0 = no growth, -100 = all killed)). Details: 10 µM unless noted.

Question: With `Cn1cc(-c2nc(N)nnc2-c2c[nH]c3ccc(F)cc23)c2cc(Br)cnc21` as the compound, how does the growth read?
Answer: Its growth is -82.9% (active).

Question: For `COc1ccc2[nH]cc(-c3nnc(N)nc3-c3cn(C)c4ncc(Br)cc34)c2c1`, which growth is on record?
Answer: Its growth is 102%.

Question: How did the growth turn out when `COc1ccc(NC(=O)[C@H](C)N)cc1C(=O)Nc1cccc(C2CC(=O)c3c(cc(OC)c(OC)c3OC)O2)c1` (stereo partly drawn) was run?
Answer: Its growth is 115%.

Question: How did the growth turn out when `CC1(C)CC[C@]2(C(=O)O)CC[C@]3(C)C(=CCC4[C@@]5(C)C[C@@H](O)[C@@H]6OC(c7ccco7)OC[C@@]6(C)C5CC[C@]43C)C2C1` (stereo partly drawn) was run?
Answer: Its growth is -86.9% (active).

Question: With `COc1ccc2c(c1)c(/C=N/Nc1ccc3ccccc3n1)cn2C` as the compound, how does the growth read?
Answer: Its growth is -82.7% (active).

Question: How did the growth turn out when `Cc1ccc(S(=O)(=O)c2nc(S(=O)(=O)c3ccc(C)cc3)c(N3CCN(C)CC3)s2)cc1` was run?
Answer: The growth was 78%.

Question: With `COc1cc2c(c(OC)c1OC)C(=O)CC(c1cccc(NC(=O)c3cc(NC(=O)[C@H](C)N)ccc3Cl)c1)O2` (stereo partly drawn) as the compound, how does the growth read?
Answer: Its growth is 74.5%.

Question: Which growth does the source give for `Cc1ccc(C(=O)C(c2c[nH]c3ccccc23)c2c[nH]c3ccccc23)cc1` here?
Answer: Its growth is -45.7% (active).

These compounds were tested on DU-145 prostate in the same assay as above. Details: 10 µM unless noted.

Question: For `O=C(c1ccccc1)c1ccc2nc(-c3ccc(F)cc3)[nH]c2c1`, which growth is on record?
Answer: Its growth is 74.9%.

Question: How did the growth turn out when `CC1(C)CC[C@]2(C(=O)O)CC[C@]3(C)C(=CCC4[C@@]5(C)C[C@@H](O)[C@@H]6OC(c7ccc(F)cc7)OC[C@@]6(C)C5CC[C@]43C)C2C1` (stereo partly drawn) was run?
Answer: Its growth is 28.7%.

Question: For `N/C(=N\c1nc2ccccc2s1)NC(=O)Nc1ccc(Cl)cc1Cl`, which growth is on record?
Answer: Its growth is -74.2% (active).

Question: For `CCCCSc1nc(Nc2ccc(S(N)(=O)=O)cc2)c(C#N)c(-c2cc(OC)c(OC)c(OC)c2)n1`, which growth is on record?
Answer: The growth was 54.1%.

Question: With `O=C(COc1ccc2c(c1)CCCC(=O)N2)NCc1ccccc1` as the compound, how does the growth read?
Answer: The growth was 113%.

Question: `Nc1nc(-c2ccccc2)c(N=Nc2ccc([N+](=O)[O-])cc2Cl)s1` was tested. Which growth did it give?
Answer: The growth was 95.4%.

Question: `CC1(C)CC[C@]2(C(=O)O)CC[C@]3(C)C(=CCC4[C@@]5(C)C[C@@H](O)[C@@H]6OC(c7cccc(Br)c7)OC[C@@]6(C)C5CC[C@]43C)C2C1` (stereo partly drawn) was tested. Which growth did it give?
Answer: Its growth is 32.5%.

Question: With `C#CCOc1ccc(/C=N/Nc2nc(-c3cc4cc(OC)ccc4oc3=O)cs2)cc1OC` as the compound, how does the growth read?
Answer: Its growth is 31.5%.

Question: `N#Cc1c(NCc2ccccc2)n[nH]c1Nc1ccccc1` was tested. Which growth did it give?
Answer: The growth was 92.7%.

Question: With `COc1cc2oc(-c3cccc(C(=O)Nc4ccc(Cl)cc4)c3)cc(=O)c2c(OCC(=O)N[C@@H](Cc2ccccc2)C(=O)O)c1OC` as the compound, how does the growth read?
Answer: Its growth is 111%.

Question: Which growth does the source give for `Cn1cc(-c2cc3nc(-c4c[nH]c5ccc(Cl)cc45)cc(N)n3n2)c2ccccc21` here?
Answer: The growth was -85.9% (active).

Question: `C#C[C@]1(O)CC[C@H]2[C@@H]3CC=C4c5sc(-c6ccc([N+](=O)[O-])cc6)nc5CC[C@]4(C)[C@H]3CC[C@@]21C` was tested. Which growth did it give?
Answer: The growth was 6.96% (active).

Question: `O=C(CSc1nc2ccccc2c(=O)[nH]1)NCCN1CCCCC1` was tested. Which growth did it give?
Answer: Its growth is 106%.

Question: `C#CCOc1cc(N(CC)CC)ccc1C(C(=O)NC(C)(C)C)N(C(=O)C1CCc2cc(F)ccc2O1)c1ccc(F)c(Cl)c1` (stereo not drawn) was tested. Which growth did it give?
Answer: Its growth is 78.9%.

Question: With `O=c1oc2ccccc2cc1-c1csc(N2N=C(c3ccccc3)CC2c2ccc(N3CCOCC3)cc2)n1` (stereo not drawn) as the compound, how does the growth read?
Answer: Its growth is 113%.

Question: Which growth does the source give for `Cn1cc(-c2cc(N)n3nc(-c4cn(C)c5ncccc45)cc3n2)c2cccnc21` here?
Answer: The growth was 83.2%.

Question: `COc1ccc(-c2ccnc(SCc3cc4cc(OC)ccc4[nH]c3=O)n2)cc1` was tested. Which growth did it give?
Answer: Its growth is 43.7%.

Question: How did the growth turn out when `CCOc1ccc(-c2c(C#N)c(-c3ccc(Cl)cc3)nc3n[nH]c(-c4ccc(Cl)cc4)c23)cc1OC` was run?
Answer: Its growth is 64.9%.

Question: How did the growth turn out when `CN(C)c1ccnc(NCCCSC(c2ccccc2)(c2ccccc2)c2ccccc2)c1` was run?
Answer: The growth was 46.2%.

Question: For `O=C(Cn1c(/C=C/c2ccccc2)nc2ccccc2c1=O)Nc1ccccc1`, which growth is on record?
Answer: Its growth is 74.8%.

Question: How did the growth turn out when `O=C(O)c1cccc(-c2ccc(/C=N/NC(=O)c3[nH]c4ccc(Br)cc4c3-c3ccccc3)s2)c1` was run?
Answer: Its growth is 55.6%.

Question: With `C#CCOc1cc(N(CC)CC)ccc1C(C(=O)NC(C)(C)C)N(C(=O)C1CCc2cc(F)ccc2O1)c1cc(C)cc(C)c1` (stereo not drawn) as the compound, how does the growth read?
Answer: The growth was 58.1%.

Question: For `COc1cc2c(c(OC)c1OC)C(=O)CC(c1cccc(NC(=O)c3cc(NC(=O)[C@@H](N)CO)ccc3C)c1)O2` (stereo partly drawn), which growth is on record?
Answer: The growth was 119%.

Question: Which growth does the source give for `C#CCOc1ccc(/C=N/Nc2nc(-c3ccc(F)cc3)cs2)cc1OC` here?
Answer: The growth was 89%.

Question: How did the growth turn out when `Cc1cc2c(cc1Cl)C(=O)/C(=C/c1ccc(F)cc1)O2` was run?
Answer: Its growth is 118%.
